Bioassay records (PubChem)
Compounds with a hit are over-represented: about 16% of the library has one in this group of screens.
uPA generation – qHTS for Inhibitors of Cell Surface uPA Generation | cell surface uPA generation assay, qHTS | Potency, µM (doses to about 38.3 µM), usual class: inhibitors | 330,000 compounds, 0.31% hits; active = well fitted inhibition curve with a large enough effect; inconclusive = small, poorly fitted or top-dose-only effect; inactive = no such curve, though single readings can be large or run the other way; tested in mouse RAW 264.7 cells; note: nearly all actives have a fitted effect of over 55% in size
TDP1 cell CPT – qHTS for Inhibitors of human tyrosyl-DNA phosphodiesterase 1 (TDP1): qHTS in cells in presence of CPT | chicken DT40 Tdp1-/-;hTDP1 cells + 20 nM CPT, ATP luminescence, 48 h | Potency, µM (titrated, usually from 46.2 µM), usual class: inhibitors | 420,000 compounds, 12% hits; note: nearly all actives have a fitted effect of over 55% in size
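Chicken DT40 Tdp1-/- cells complemented with human TDP1, 400 cells/well, exposed to compounds plus 20 nM camptothecin for at least 48 h at 37 C; viability read as ATP content by CellTiter-Glo luminescence.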
TDP1 cell noCPT – qHTS for Inhibitors of human tyrosyl-DNA phosphodiesterase 1 (TDP1): qHTS in cells in absence of CPT; DT40 Tdp1-/- hTDP1 cells, no CPT, ATP luminescence, 48 h; Potency, µM (titrated, usually from 46.2 µM), most hits filed as inhibitors; 420,000 compounds, 15% hits; AID 686978, 2013; note: nearly all actives have a fitted effect of over 55% in size
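Luminescent ATP content (CellTiter-Glo) served as the growth readout. Knockout chicken DT40 cells expressing human TDP1 were exposed to compounds without camptothecin for a minimum 48 hr at 37 °C.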
miR-21 act – qHTS Assay for Modulators of miRNAs and/orActivators of miR-21 | HeLa miR-21 FLuc reporter, luciferase, 48 h | 340,000 tested, under 10 active | AID 2288, 2010 | Potency, µM (series often up to 38.3 µM), actives largely listed as activators;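 note: miR-21 action dims this reporter so a rising signal means less miR-21 action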
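HeLa cells endogenously expressing miR-21, stably carrying CMV-driven firefly luciferase with a downstream miR-21 binding site, 2000 cells/well. Titrations up to approximately 40 uM, 48 hours; luciferase luminescence read.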
TDP1 inh – qHTS Assay for Inhibitors of Tyrosyl-DNA Phosphodiesterase (TDP1). Tyrosyl-DNA phosphodiesterase 1 (Homo sapiens), Q9NUW8. recombinant TDP1, AlphaScreen DNA substrate cleavage. Potency, µM (series often up to 130 µM), most hits filed as inhibitors. 350,000 compounds, 0.28% hits; note: nearly all actives have a fitted effect of over 40% in size
Target sequence (Q9NUW8 whole entry, looked up): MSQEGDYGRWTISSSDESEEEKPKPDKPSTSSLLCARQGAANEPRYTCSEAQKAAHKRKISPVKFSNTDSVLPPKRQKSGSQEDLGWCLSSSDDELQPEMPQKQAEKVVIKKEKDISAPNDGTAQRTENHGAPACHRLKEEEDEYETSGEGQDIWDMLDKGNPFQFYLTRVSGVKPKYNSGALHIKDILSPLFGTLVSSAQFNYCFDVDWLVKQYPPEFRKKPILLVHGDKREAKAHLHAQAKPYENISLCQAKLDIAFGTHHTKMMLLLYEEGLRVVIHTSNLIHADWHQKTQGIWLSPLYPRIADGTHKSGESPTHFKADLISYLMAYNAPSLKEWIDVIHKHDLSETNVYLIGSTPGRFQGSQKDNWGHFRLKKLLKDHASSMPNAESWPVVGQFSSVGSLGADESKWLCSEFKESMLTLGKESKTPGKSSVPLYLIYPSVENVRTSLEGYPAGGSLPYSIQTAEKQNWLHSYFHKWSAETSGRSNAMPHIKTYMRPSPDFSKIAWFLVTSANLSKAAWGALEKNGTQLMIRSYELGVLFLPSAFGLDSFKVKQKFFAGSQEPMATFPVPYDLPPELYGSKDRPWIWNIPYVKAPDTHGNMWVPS
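E. coli-derived human Tdp1, 1 nM final. Cpd preinc 15 min RT; substrate 15 nM final, 5 min RT; AS bead mix 10 ug/ml final, 10 min RT. Signal loss = tyrosine-FITC cleavage. No-enzyme wells = max signal.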
Each line names hits and unclear results; the compound was inactive in the other large screens. Unless noted, calls come from the whole dose curve; as a rule, active = well fitted curve in the direction sought with a large enough effect; inconclusive = small, poorly fitted or top-dose-only effect, or another doubt; inactive = no such curve, though single readings can be large; an effect the other way counts as inactive or inconclusive.

CCN(CCCNC(=O)COc1cc(=O)n(C)c2ccccc12)c1ccccc1	TDP1 cell CPT inconclusive
COc1cc(C(=O)N2CC(=O)Nc3ccccc32)cc(OC)c1OC	TDP1 cell CPT 8.2µM, TDP1 cell noCPT 8.2µM (no result: uPA generation, miR-21 act, TDP1 inh)
Cc1ccc(NC(=O)c2cc([N+](=O)[O-])ccc2N2CCOCC2)cc1S(=O)(=O)N(C)C	none
CCn1c(=O)cc(NC2=NCC(C)CN2c2cccc(Cl)c2)n(C)c1=O (stereo not drawn)	TDP1 cell CPT inconclusive, TDP1 cell noCPT inconclusive
Cc1cc(C(=O)O)ccc1-c1ccc(/C=C2\SC(=O)N(CC(=O)Nc3ccc4c(c3)OCO4)C2=O)o1	TDP1 inh 8.9µM (no result: uPA generation, TDP1 cell CPT, TDP1 cell noCPT)
O=S(=O)(Nc1cc(Sc2ncn[nH]2)c(O)c2ccccc12)c1ccccc1	TDP1 cell CPT 1.2µM, TDP1 cell noCPT 2.1µM, miR-21 act inconclusive
CCN(CC)c1ccc(C=NCCc2ccc(S(N)(=O)=O)cc2)cc1	none
COc1ccc(N(C(=O)CCl)C(C(=O)NC2CCCCC2)c2cccnc2)cc1 (stereo not drawn)	TDP1 cell CPT 3.3µM, TDP1 cell noCPT 2.3µM, miR-21 act inconclusive
O=C(Cn1cc(SCc2ccccc2F)c2ccccc21)N1CCCCCC1	TDP1 cell CPT 23.1µM, TDP1 cell noCPT inconclusive (no result: uPA generation)
C/C(=N\NC(=O)c1cc(-c2cccc([N+](=O)[O-])c2)n[nH]1)c1ccc(F)cc1	none
Cc1cccc(NC(=O)c2nc[nH]c2C(=O)Nc2cc(Br)ccc2F)c1	TDP1 cell CPT 13µM, TDP1 cell noCPT 8.2µM (no result: uPA generation, miR-21 act, TDP1 inh)
CC(=O)Nc1cc(-c2ccc(N3CCN(C)CC3)cc2)cn2c(-c3ccc(F)c(Cl)c3)cnc12	TDP1 cell CPT 18.4µM, TDP1 cell noCPT inconclusive (no result: uPA generation, miR-21 act, TDP1 inh)
C/C(=N\Nc1ccc(Cl)c(C(=O)O)c1)c1cccc([N+](=O)[O-])c1	none
O=C(Nc1ncccc1O)c1ccc(S(=O)(=O)Nc2ccccc2)cc1	TDP1 cell CPT 5.17µM, TDP1 cell noCPT 5.17µM (no result: miR-21 act, TDP1 inh)
O=C(N/N=C/C=C\c1ccccc1[N+](=O)[O-])c1cc(-c2ccccc2)nc2ccccc12	TDP1 cell CPT 23µM, TDP1 cell noCPT 15µM
Cc1cccc(NC(=O)c2cc(=O)[nH]c3ccccc23)c1	none (no result: TDP1 inh)
